The test system of test [1] is XIP peptide (Xip251-270) binding. As to the kind of experiment: XIP fragment 251-270 binding compounds – biochemical, small-molecule microarray, fluorescence 635/667 nm, 0.1 µg/mL protein, primary screen (AID 1182). The settings on record: fluorescent protein binding, 635 nm, higher = more signal, called active from +8 up or from −8 down.
The next test concerns XIP peptide (Xip251-270). Description: compounds binding XIP fragment 251-270 – biochemical, small-molecule microarray, fluorescence 635/667 nm, 0.5 µg/mL protein, primary screen (AID 1183). To be noted: fluorescence 635 nm, higher = more signal.
A short description of test [2]: blood-stage malaria parasite viability loss – strain 3D7, DAPI fluorescence, 100 nL, primary screen (AID 1184).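 Further: parasites grown inside human red blood cells in medium with human serum.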 The settings on record: P. falciparum 3D7 growth, 3 d, higher = more signal.
Test [3] addresses Homeobox protein Hox-A13 (Mus musculus) (UniProt Q62424). As to the kind of experiment: disruptors of Hoxa13 oligonucleotide interaction – biochemical, fluorescence polarization, labeled oligonucleotide, primary screen (AID 1185). To be noted: Hoxa13:DNA binding, 15 min, higher = more signal, called active from +8 up or from −8 down.

Activity calls are given as the source filed them.

Sequence of Homeobox protein Hox-A13 (Mus musculus) (Q62424 whole entry, looked up): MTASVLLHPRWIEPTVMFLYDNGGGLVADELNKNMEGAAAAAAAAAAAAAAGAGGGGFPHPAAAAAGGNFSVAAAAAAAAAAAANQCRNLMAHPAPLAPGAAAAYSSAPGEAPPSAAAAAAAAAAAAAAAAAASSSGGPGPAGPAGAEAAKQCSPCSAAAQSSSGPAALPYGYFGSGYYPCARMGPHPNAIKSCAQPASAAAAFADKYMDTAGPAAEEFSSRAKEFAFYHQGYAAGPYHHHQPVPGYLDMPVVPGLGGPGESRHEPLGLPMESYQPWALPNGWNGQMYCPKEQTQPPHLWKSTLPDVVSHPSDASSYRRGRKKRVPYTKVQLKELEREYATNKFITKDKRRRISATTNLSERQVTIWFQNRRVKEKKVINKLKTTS

Consider `O=C(NN=C1C[C@@H](O)[C@@H](O)[C@@H]2[C@@H]3C(=O)N(c4cccc(Oc5ccccc5)c4)C(=O)[C@@H]3CC[C@H]12)OCc1ccccc1`, for which the composite z-score was -0.132 (inactive) in test [1] and 0.0323 in the test on XIP peptide (Xip251-270). Further, the z-score in test [2] was -1.43; in test [3] it was -3.8 (inactive).
As for `COc1ccc(OC[C@H]2Cc3c(-c4ccccc4)nc4c(c3CO2)CN(CCOc2ccccc2)CC4)cc1`, the composite z-score was 1.22 (inactive) in test [1] and 0.71 in the test with XIP peptide (Xip251-270). Further, the z-score was -1.34 in test [2] and -2.66 (inactive) in test [3].
For `COCCNC(=O)OCC1CCCC2(CC(OC(=O)NCCc3ccc(F)cc3)CC(CCC(=O)N[C@@H](C)C(=O)OC)O2)O1` (stereo partly drawn), in that order: 0.417 (inactive), 0.579, -1.82 and -3.44 (inactive).
For `COC(=O)[C@H](C)NC(=O)CCC1CC(OC(=O)NCc2cccc3ccccc23)CC2(CCCC(COC(=O)NCCc3ccc(Cl)cc3)O2)O1` (stereo partly drawn), in that order: -0.0057 (inactive), 0.204, -1.79 and -1.77 (inactive).
On to `COc1ccc(-c2nc3c(c4c2C[C@H](C)OC4)CN(CCC(C)C)CC3)cc1`, for which the values for the composite z-score (in test [1]; in the test with XIP peptide (Xip251-270)) were 0.731 (inactive) and 0.653, respectively. The z-score was 0.888 in test [2] and -5.51 (inactive) in test [3].
On the same counts, the results for `C[C@@H]1C=CCC(=O)OC[C@H](C)C(=O)OC[C@H]2O[C@H]1C=C[C@H]2O` are 0.0137 (inactive), 0.756, -0.315 and -1.13 (inactive).
For `CO[C@H]1COC(=O)[C@H](C)NC(=O)[C@@H](C)COC(=O)CC=C[C@@H]1C`, in that order: 0.166 (inactive), 0.518, 0.336 and -0.467 (inactive).
With `Cn1c(=O)n2n(c1=O)[C@H]1[C@H](O)[C@@H]3O[C@@H]3C(=NOC[C@@H](O)COCc3ccco3)[C@H]1CC2`, the composite z-score in test [1] is 3.04 (inactive); with XIP peptide (Xip251-270), 0.265. In addition, the z-score in test [2] is 0.192; in test [3], 0.445 (inactive).
For `CCN1C(=O)[C@H]2[C@H]3[C@H](O)[C@H](O)CC(=NO[C@@H]4O[C@H](CO)[C@@H](O)[C@H](O)[C@H]4O)[C@@H]3CC[C@H]2C1=O`, in that order: -0.232 (inactive), -0.321, 1.82 and -0.0696 (inactive).
For `COc1ccc(O[C@H]2C=C[C@@H](c3ccccc3)O[C@@H]2COC(=O)CCC(C)=NO[C@@H](C)c2cc(-c3c(C)cc(C)cc3C)no2)cc1`, in that order: -0.491 (inactive), -0.782, -0.739 and -0.508 (inactive).
With `COC(=O)CC=C[C@@H](C)[C@@H](C=NO[C@@H](C)c1cc(-c2c(C)cc(C)cc2C)no1)OC`, the composite z-score in test [1] was 0.0164 (inactive); in the test on XIP peptide (Xip251-270), -0.293. In addition, the z-score in test [2] was -1.12; in test [3], -3.69 (inactive).
On the same counts, the results for `COC(=O)CC=C[C@@H](C)[C@@H](C=NO[C@H](C)c1cn([C@@H]2COC[C@H]2O)nn1)OC` are -0.107 (inactive), 0.446, 0.354 and 0.0624 (inactive).
For `CC(CCN1CCc2nc(-c3ccccc3)c(-c3ccccc3)cc2C1)=NOC[C@@H](C)[C@H](OCc1ccccc1)C(C)C`, in that order: 2.56 (inactive), -0.445, -0.784 and -0.978 (inactive).
For `COC(=O)CC=C[C@H](C)[C@H](CO)NS(=O)(=O)c1ccc(C)cc1`, in that order: -0.291 (inactive), 0.507, 0.225 and -1.56 (inactive).
In the case of `CCOC(=O)NN=C1C[C@@H](O)[C@@H](O)[C@@H]2[C@@H]3C(=O)N(C[C@@H]4CCCO4)C(=O)[C@@H]3CC[C@@H]12`, the composite z-score is 0.0985 (inactive) in test [1] and -0.0422 in the test with XIP peptide (Xip251-270). Besides, the values for the z-score in test [2] and in test [3] were 0.839 and 0.513 (inactive), respectively.
For `COC(=O)[C@@H]1CC[C@H](C)[C@@H](c2ccc(C)cc2)N1C(=O)c1ccc(C=NOC(C)CN2CCCCc3nc(C)c(C)cc32)cc1` (stereo partly drawn), in that order: -0.206 (inactive), 0.51, -1.76 and -3.03 (inactive).
On the same counts, the results for `O=C(NN=C1C[C@@H](O)[C@@H](O)[C@@H]2[C@@H]3C(=O)N(c4ccc(F)cc4F)C(=O)[C@@H]3CC[C@@H]12)OCc1ccccc1` are -0.269 (inactive), 0.159, 0.823 and -1.72 (inactive).
For the compound `COc1cccc([C@@H]2Oc3ccc(Br)cc3C(=O)[C@H]2O)c1`, the composite z-score in test [1] was 2.46 (inactive); with XIP peptide (Xip251-270), 0.181. In addition, the z-score in test [2] is 0.988; in test [3], -1.54 (inactive).
For `Cc1cc2c(nc1C)CCCN2CC(C)ON=C1[C@H]2CCn3c(=O)n(-c4ccccc4)c(=O)n3[C@H]2[C@H](O)[C@@H]2O[C@H]12` (stereo partly drawn), in that order: 0.117 (inactive), 0.32, 0.0318 and -8.15 (active).
For the compound `O=C1[C@H]2[C@H]3[C@H](O)[C@H](O)CC(=NO[C@@H]4O[C@H](CO)[C@@H](O)[C@H](O)[C@H]4O)[C@@H]3CC[C@H]2C(=O)N1c1ccc(F)cc1F`, the results for the composite z-score (in test [1]; in the test on XIP peptide (Xip251-270)) were 0.34 (inactive) and 0.225, respectively. Besides, the z-score in test [2] is 0.531; in test [3] it was 0.036 (inactive).
For `CC(=O)OC[C@H]1O[C@H](CCON=C[C@@H](C)[C@H](OCc2ccccc2)C(C)C)C=C[C@@H]1OC(C)=O`, in that order: 0.72 (inactive), 0.165, -0.219 and -4.91 (inactive).
For `O=C1[C@H]2[C@H]3[C@H](O)[C@H](O)CC(=NO[C@@H]4O[C@H](CO)[C@@H](O)[C@H](O)[C@H]4O)[C@@H]3CC[C@H]2C(=O)N1Cc1ccccc1`, in that order: 0.0711 (inactive), 0.216, -0.165 and 0.638 (inactive).

The values are drawn from PubChem BioAssay.
